# Only some compounds are listed: those with a hit (about 1.1% of all), similar ones and a draw of the others.
# A1 inh: inhibitors of the anti-apoptotic protein A1, read as caspase activation | MEF A1-2A-BIM cells, Caspase-Glo 3/7 luminescence, 3 h; percent of clofoctol response, vehicle zero | caspase activation, % (concentration not given with the values) | 330,000 tested, 0.066% active | AID 2462;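 active = over half of replicate activation scores above 10%, or exactly half above 10 with the replicate mean above 10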
# HTR5A ag: HTR5A agonism, opioid heterodimer counter-screen; activation, % at 9.3 µM; 340,000 tested, 0.61% active; P47898; HTR5A agonist assay, luminescence, cell-based; in the data active = activation mostly above about 9.5%, no sharp cut-off; inactive = mostly below about 7.6%
# Target sequence (P47898 whole entry, looked up): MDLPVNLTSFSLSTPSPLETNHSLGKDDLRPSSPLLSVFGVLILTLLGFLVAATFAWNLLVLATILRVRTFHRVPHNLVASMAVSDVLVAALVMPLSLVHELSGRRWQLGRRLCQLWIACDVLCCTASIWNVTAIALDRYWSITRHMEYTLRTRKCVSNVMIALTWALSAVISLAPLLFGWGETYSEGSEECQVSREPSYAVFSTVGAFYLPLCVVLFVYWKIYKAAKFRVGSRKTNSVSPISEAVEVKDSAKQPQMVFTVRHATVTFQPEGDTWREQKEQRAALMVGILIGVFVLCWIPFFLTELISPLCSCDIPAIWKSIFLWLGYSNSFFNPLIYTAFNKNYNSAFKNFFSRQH
# OPRM1-OPRD1 inv: inverse agonists of human mu-delta opioid receptor heterodimerization | inhibition, % at 9.3 µM | AID 504357 | cell-based MOR-DOR heterodimer luminescence, inverse agonism | P35372+P41143 | 340,000 tested, 0.21% active; in the data active = inhibition above about 22%, passing the limit was not always enough
# HTR5A inv ctr: inverse agonist of human HTR5A in OPRM1-OPRD1 counter-screen; P47898; HTR5A cell line, luminescence, inverse agonism; inhibition, % at 9.3 µM; 340,000 tested, 0.083% active; AID 504634; in the data active = inhibition mostly above about 23%, no sharp cut-off; inactive = mostly below about 18%
# OPRM1-OPRD1 ag: OPRM1-OPRD1 heterodimerization agonism; P35372+P41143; cells, luminescence; activation, % at 9.3 µM; 340,000 tested, 0.3% active; in the data active = activation above about 18%
# Numbers stand for hits; - = inactive; ? = inconclusive; . = no result given.
SMILES,A1 inh,HTR5A ag,OPRM1-OPRD1 inv,HTR5A inv ctr,OPRM1-OPRD1 ag
CCS(=O)(=O)c1ncc(Cl)c(C(=O)Nc2ccc(S(=O)(=O)N3CCC(C)CC3)cc2)n1,42,-,-,-,-
COc1ccccc1/C=C/C(=O)c1c2c(c(C)[nH]c1=O)CCCC2,-,-,-,-,-
COc1ccccc1NC(=O)OC(C)c1ccc(Cl)cc1 (centres undefined),-,17,-,-,-
Cc1cc(/C=C\c2nc(O)c([N+](=O)[O-])c(=O)[nH]2)c(C)n1-c1ccccc1,-,-,-,-,34.0
O=C(NCc1ccccc1)c1cc(-c2ccncc2)nc2ccc(S(=O)(=O)N3CCOCC3)cc12,-,-,-,-,-
O=C(Nc1cccc(N2C(=O)C3C4C=CC(C4)C3C2=O)c1)c1cccs1 (centres undefined),-,-,-,-,-
Cc1onc(C(=O)N2CCN(C(c3ccccc3)c3ccccc3)CC2)c1[N+](=O)[O-],-,13,-,-,-
CCOC(=O)c1ccc(NC(=S)NC(=O)C2CCCC2)cc1,-,-,-,-,-
CCOC(=O)CCCNS(=O)(=O)c1c(C)ccc2nsnc12,6.6,-,-,-,-
Cn1c2c(c(=O)n(C)c1=O)[C@@]1(C(=O)Nc3ccccc31)C(C#N)=C(N)O2,-,-,-,-,-
Cc1c(CCOC(=O)CC23CC4CC(CC(C)(C4)C2)C3)sc[n+]1CC(=O)c1ccccc1,-,13.3,-,-,-
Cc1noc(C)c1CSc1nnc(-c2ccncc2)n1-c1ccc(Cl)c(Cl)c1,-,-,-,-,-
CCSc1nnc(NC(=O)c2cccc3ccccc23)s1,-,-,-,-,-
CN(CC(=O)N(CCO)Cc1ccccc1)S(=O)(=O)c1ccc2c(c1)c(=O)n(C)c(=O)n2C,-,-,-,-,-
CC(NC(=O)COC(=O)c1ccc2c(c1)S(=O)(=O)N=C1CCCCCN12)C12CC3CC(CC(C3)C1)C2 (centres undefined),7.2,-,-,-,-
C=CCN1C(=O)/C(=N/n2cnnc2)c2ccccc21,-,-,45.9,-,-
CC(=NNS(=O)(=O)c1ccc([N+](=O)[O-])cc1)c1ccc(C)cc1,.,11,-,-,-
Cc1ccc(S(=O)(=O)N2CCCCC2c2cccnc2)c(C)c1C (centres undefined),-,13,-,-,-
CC(C)N(CC(=O)Nc1ccc(Cl)cc1C(F)(F)F)C(=O)CCl,-,12,-,-,-
COc1cc(C#Cc2c(-c3cncn3C)n(C)c3ccc(-c4cnc(N5CCOCC5)nc4)cc23)cc(OC)c1,-,-,-,-,-
OCCN1CCN(c2ncnc3c2c(-c2ccccc2)cn3-c2ccc(F)cc2)CC1,?,-,45,44,-
CC1CCN(S(=O)(=O)c2ccc(NC(=O)Cn3nnc(-c4ccccc4)n3)cc2)CC1,-,16,-,-,31
Cc1cccc(C)c1NC(=O)CNC(=O)C(Cc1ccccc1)NC(=O)c1ccccc1 (centres undefined),-,12.6,-,-,-
COc1ccc(/C(O)=C/c2nc3ccc(C(=O)NCCc4cccc(C)c4)cc3[nH]c2=O)cc1OC,-,-,-,-,-
CC1(C)Cc2c(c(N3CCOCC3)nc3snc(NC(=O)c4ccccc4)c23)CO1,-,11.9,-,-,-
SMILES,A1 inh,HTR5A ag,OPRM1-OPRD1 inv,HTR5A inv ctr,OPRM1-OPRD1 ag
COc1cc(NC(=O)c2ccccc2)ccc1NC(=O)c1cc2ccccc2o1,-,-,-,-,-
NS(=O)(=O)c1ccc(CNS(=O)(=O)c2cc(C(=O)O)ccc2Cl)cc1,-,-,-,-,-
CC1CN(c2ncnc3c2c(-c2ccccc2)cn3-c2ccc(F)cc2)CC(C)O1 (centres undefined),-,-,62,77,-
COc1ccc(CN(CCC(c2ccccc2)c2ccc(OC(C)C)cc2)C(=O)CCl)cc1OC (centres undefined),-,52.1,-,-,82.1
CC(C)c1cccc(-c2ccc3c(c2)S(=O)(=O)c2cccc(C(=O)NC4CCCC4)c2C3=O)c1,7.3,-,-,-,-
Cc1ccc(Nc2cc(C)nc3ncnn23)c(C)c1,-,-,-,-,-
COc1ccc(CC(=O)c2cc(OC)c(OC)cc2CC(=O)O)cc1OC,-,-,-,-,-
C/C(=N/Nc1ccc([N+](=O)[O-])cc1)c1ccc(C)cc1C,-,-,-,-,-
CC(/C=C/c1ccco1)=N\NC(=O)CNc1ccc2ccccc2c1,-,12,-,-,-
CCCCNCC1C(Oc2ccc(Cl)cc2)C(=O)N1c1ccccc1C (centres undefined),-,12.3,-,-,-
O=C(Nn1c(O)c(C=C2N=c3ccccc3=N2)sc1=S)c1cccc(Cl)c1,-,-,-,-,-
COc1ccc(C2Nc3ccccc3C(=O)N2c2ccccc2)cc1COc1ccccn1 (centres undefined),-,-,-,-,-
NC1(C(=O)O)CCCCC1c1ccccc1 (centres undefined),.,-,-,-,-
Nc1ccc2nn(-c3ccccc3)nc2c1,.,11.5,-,-,-
O=C(/C=C/C(Cl)(Cl)Cl)Nc1ccc(Cl)cc1,.,16.5,-,-,18.1
CCCNC(=O)CS(=O)(=O)Cc1nc(-c2cccc(OC)c2)oc1C,-,13.0,-,-,-
CC(=O)N1CCN(c2ncnc3sc(-c4ccccc4)cc23)CC1,?,-,-,-,-
Cc1c(C=O)c(C=O)c(C)n1Cc1ccccc1,9.3,-,-,-,-
C/C(=N/NS(=O)(=O)c1ccc(F)cc1)c1ccncc1,-,11,-,-,-
O=C(c1cccc(Cl)c1)N(Cc1cccs1)C1CCS(=O)(=O)C1 (centres undefined),-,-,-,-,-
N#CCn1nnc(-c2ccc3c(c2)OCO3)n1,6.7,-,-,-,-
Cc1cc(C(=O)CSc2nc3ccccc3[nH]2)c(C)n1CC1CCCO1 (centres undefined),-,13.5,-,-,-
Cc1cccc(-c2cc3nc(-c4ccccc4)cc(N4CCC5(CC4)OCCO5)n3n2)c1,-,12,-,-,-
O=C(Nc1ccc(Cl)c(Cl)c1)N(CCCN1CCOCC1)Cc1cccnc1,-,-,-,-,-
COc1ccc(C2CC(=O)C(C3NCCc4ccccc43)=C(O)C2n2cncn2)cc1 (centres undefined),-,11,-,-,-
SMILES,A1 inh,HTR5A ag,OPRM1-OPRD1 inv,HTR5A inv ctr,OPRM1-OPRD1 ag
Cn1cc(C(=O)C(=O)NCCc2ccccc2)c2ccccc21,-,-,-,-,-
O=C(NC1CCCC1)c1cccc2c1C(=O)c1ccc(/C=C/c3ccccc3)cc1S2(=O)=O,40,-,-,-,-
O=C(CCS(=O)(=O)c1ccccc1)N(CCCN1CCOCC1)c1nc2ccc(F)cc2s1,5.3,-,-,-,-
COc1cccc(C(=O)Nc2ccc(NC(=O)c3cc4ccccc4o3)c(OC)c2)c1,-,13,-,-,-
O=C1C=C(O)C(n2cncn2)C(c2ccc(F)cc2)C1 (centres undefined),-,-,-,-,-
COc1ccccc1N(CC(=O)NCCSc1ccccn1)S(=O)(=O)c1ccccc1,-,12.0,-,-,-
Cc1ccc(-c2cc3nc(-c4ccccc4)cc(N4CCC5(CC4)OCCO5)n3n2)cc1,-,-,-,-,-
CCOc1cc(S(=O)(=O)NCc2cccnc2)c(C)cc1C,-,-,-,-,-
CCN(CC)C(=O)Cn1c(=O)n(Cc2ccc(F)cc2)c(=O)c2sccc21,-,-,-,-,-
Cc1cccc2nc(-c3ccco3)c(Nc3ccccc3)n12,-,-,-,-,-
